# PubChem BioAssay
# Activity calls are given as the source filed them.
# Columns and labels:
# [1] = E. coli DRC41 culture turbidity changes, primary screen, E. coli filamentation inducer project, strain DRC41, OD650, 48 h (AID 1152);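 note: E. coli MC1000 strain DRC41 lacking acrAB efflux pump and sulA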; details: E. coli DRC41 (acrAB sulA), higher = more signal, called active from +8 up or from −8 down
# [2] = small-molecule binders of probe aLefty1, primary screen, biochemical, small-molecule microarray, 635/667 nm fluorescence (AID 1153); details: higher = more signal;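 note: score merges spot fluorescence with signal-to-noise ratio from the scanned slide images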
# [3] = PSAC antagonists in infected red cells, primary screen, cell-based, P. falciparum Indochina, OD700, 1 h (AID 1154); details: P. falciparum Indochina infected RBC osmotic lysis, higher = more signal, called active from +8 up or from −8 down
# [4] = PSAC antagonists in infected red cells, primary screen, cell-based, P. falciparum Indochina, OD700, 2 h (AID 1155);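 note: lysis reports solute entry through the parasite surface anion channel PSAC; channel blockers reduce lysis of infected cells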; details: P. falciparum Indochina infected erythrocytes, osmotic lysis OD700; higher = more signal, called active from +8 up or from −8 down
# [5] = osmotic lysis modulators in infected erythrocytes, primary screen, PSAC antagonist project, cell-based, P. falciparum Indochina, OD700, 3 h (AID 1156); details: higher = more signal, called active from +8 up or from −8 down
# [6] = PSAC antagonists in infected red cells, primary screen, cell-based, P. falciparum Indochina, OD700, 18 h (AID 1157); details: P. falciparum Indochina infected erythrocytes, osmotic lysis OD700, 18 h; higher = more signal, called active from +8 up or from −8 down
# [7] = modulators of S6 phosphorylation in cells, primary screen, cell-based, A549, cytoblot, luminescence, serum-stimulated (AID 1158); details: A549 phospho-S6 cytoblot, 5 h, higher = more signal;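 note: serum-stimulated A549 lung adenocarcinoma cells; signal is phosphorylated S6 detected by cytoblot immunostaining with HRP secondary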
# [8] = molecular target: NADPH oxidase 2 (Homo sapiens) (UniProt P04839); assay: NOX2-dependent H2O2 signal modulators, primary screen, NOX inhibitor project, cell-based, HEK293-NOX2, PMA-stimulated, Amplex Red fluorescence (AID 1159); details: 45 min, higher = more signal, called active from +8 up or from −8 down; note: test concentration not given here
# Chain of NADPH oxidase 2 (Homo sapiens) (P04839 whole entry, looked up): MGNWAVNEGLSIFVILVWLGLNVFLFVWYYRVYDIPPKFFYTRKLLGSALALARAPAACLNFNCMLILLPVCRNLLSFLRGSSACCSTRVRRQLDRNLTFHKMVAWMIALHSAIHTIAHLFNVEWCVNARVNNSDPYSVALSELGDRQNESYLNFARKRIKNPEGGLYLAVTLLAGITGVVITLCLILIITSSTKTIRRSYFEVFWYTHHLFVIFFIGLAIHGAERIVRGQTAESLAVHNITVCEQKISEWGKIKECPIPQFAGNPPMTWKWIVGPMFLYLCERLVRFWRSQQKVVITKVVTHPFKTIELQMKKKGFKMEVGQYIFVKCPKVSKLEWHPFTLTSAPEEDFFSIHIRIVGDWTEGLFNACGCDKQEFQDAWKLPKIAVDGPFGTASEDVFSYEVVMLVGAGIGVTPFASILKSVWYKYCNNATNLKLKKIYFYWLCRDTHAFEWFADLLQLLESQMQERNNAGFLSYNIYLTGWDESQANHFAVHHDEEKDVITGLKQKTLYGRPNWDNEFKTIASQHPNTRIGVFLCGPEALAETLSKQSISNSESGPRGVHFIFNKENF
# [9] = molecular target: NADPH oxidase 4 (Homo sapiens) (UniProt Q9NPH5); assay: NOX4-dependent H2O2 signal modulators, primary screen, NOX inhibitor project, cell-based, HEK293-NOX4, tetracycline-induced, Amplex Red fluorescence (AID 1160); details: 45 min, higher = more signal, called active from +8 up or from −8 down
# Chain of NADPH oxidase 4 (Homo sapiens) (Q9NPH5 whole entry, looked up): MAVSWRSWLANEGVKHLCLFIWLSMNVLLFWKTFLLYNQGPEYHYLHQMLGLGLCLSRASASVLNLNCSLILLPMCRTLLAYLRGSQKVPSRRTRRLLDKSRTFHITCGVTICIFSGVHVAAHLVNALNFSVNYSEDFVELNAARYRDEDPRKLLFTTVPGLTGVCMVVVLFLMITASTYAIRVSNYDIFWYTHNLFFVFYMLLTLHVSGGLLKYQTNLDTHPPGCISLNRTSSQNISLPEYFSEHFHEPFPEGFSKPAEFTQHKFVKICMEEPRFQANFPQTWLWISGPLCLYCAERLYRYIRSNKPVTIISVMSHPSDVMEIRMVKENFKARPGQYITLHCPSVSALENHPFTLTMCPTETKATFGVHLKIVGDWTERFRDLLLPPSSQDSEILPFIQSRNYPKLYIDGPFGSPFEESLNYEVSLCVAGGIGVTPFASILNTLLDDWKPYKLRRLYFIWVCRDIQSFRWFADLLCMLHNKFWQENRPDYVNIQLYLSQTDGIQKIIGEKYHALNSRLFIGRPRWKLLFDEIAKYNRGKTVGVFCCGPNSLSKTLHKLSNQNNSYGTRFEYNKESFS
# [10] = molecular target: NADPH oxidase 5 (Homo sapiens) (UniProt Q96PH1); assay: NOX5-dependent H2O2 signal modulators, primary screen, NOX inhibitor project, cell-based, HEK293-NOX5, Amplex Red fluorescence (AID 1161); details: HEK293-NOX5, ionomycin, 45 min, higher = more signal
# Chain of NADPH oxidase 5 (Homo sapiens) (Q96PH1 whole entry, looked up): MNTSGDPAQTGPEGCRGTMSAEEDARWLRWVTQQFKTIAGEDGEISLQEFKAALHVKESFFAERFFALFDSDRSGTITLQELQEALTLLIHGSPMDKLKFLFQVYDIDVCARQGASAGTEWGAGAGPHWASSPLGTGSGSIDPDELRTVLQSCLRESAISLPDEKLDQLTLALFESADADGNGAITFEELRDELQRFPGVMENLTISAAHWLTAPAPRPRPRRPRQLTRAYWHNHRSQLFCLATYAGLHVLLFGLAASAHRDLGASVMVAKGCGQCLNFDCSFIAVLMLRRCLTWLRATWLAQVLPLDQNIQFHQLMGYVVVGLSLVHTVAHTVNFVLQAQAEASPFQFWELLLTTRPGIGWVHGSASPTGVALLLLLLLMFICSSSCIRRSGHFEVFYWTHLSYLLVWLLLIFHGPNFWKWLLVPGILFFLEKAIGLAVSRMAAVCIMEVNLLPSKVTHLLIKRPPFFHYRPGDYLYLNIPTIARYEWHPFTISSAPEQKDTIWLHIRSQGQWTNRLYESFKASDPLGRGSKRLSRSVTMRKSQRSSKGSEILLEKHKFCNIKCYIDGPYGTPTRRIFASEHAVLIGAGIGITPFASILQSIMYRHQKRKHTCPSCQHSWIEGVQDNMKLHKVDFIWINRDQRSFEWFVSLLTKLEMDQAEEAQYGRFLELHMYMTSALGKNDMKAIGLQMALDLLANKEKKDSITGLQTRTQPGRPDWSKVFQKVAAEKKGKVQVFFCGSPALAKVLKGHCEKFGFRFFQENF
SMILES,z-score [1],composite z-score [2],z-score [3],z-score [4],z-score [5],z-score [6],z-score [7],z-score [8],z-score [9],z-score [10]
CCOC(=O)[C@@H]1[C@@H]2C(=O)N(CC)C(=O)[C@@H]2C[C@@H]1Sc1ccccc1,-0.785 (inactive),-0.247,1.44 (inactive),1.16 (inactive),-0.245 (inactive),0.905 (inactive),-0.502,-2.32 (inactive),-4.05 (inactive),-0.796
C=CCN1C(=O)[C@]2(CC=C)N=C(c3ccc(OCCCO)cc3)O[C@@H]2c2ccccc21,0.987 (inactive),0.544,33.2 (active),34.2 (active),2.64 (inactive),10.6 (active),-0.112,-1.13 (inactive),1.08 (inactive),1.09
C=CCOC(=O)[C@H]1[C@@H]2C(=O)O[C@@H](c3ccccc3)[C@@H](c3ccccc3)N2[C@@H](c2ccc(OCCOC(=O)[C@H]3C[C@H]4C(=O)N[C@@H](Cc5ccccc5)C(=O)N4[C@H]3c3cccc(OCCO)c3)cc2)[C@]12C(=O)Nc1ccc(I)cc12,-0.386 (inactive),1.29,0.977 (inactive),0.856 (inactive),-0.874 (inactive),0.84 (inactive),-0.28,2.07 (inactive),1.35 (inactive),1.52
NC(=O)NCC#Cc1ccc2c(c1)[C@]1(C(=O)N2)[C@H](C(=O)Nc2nc3ccccc3s2)[C@H]2C(=O)O[C@H](c3ccccc3)[C@H](c3ccccc3)N2[C@@H]1c1ccc(O)cc1,0.996 (inactive),0.315,2.92 (inactive),2.35 (inactive),0.962 (inactive),1.19 (inactive),-0.0609,-0.23 (inactive),-1.27 (inactive),0.16
CCOC(=O)[C@H]1C/C=C/C[C@H](C(=O)OCC)C(=O)O[C@H]2[C@@H](OC)O[C@H](CO)[C@@H](OC(=O)CCc3ccccc3)[C@@H]2OC1=O,-0.142 (inactive),1.63,0.955 (inactive),0.175 (inactive),-0.518 (inactive),0.386 (inactive),-0.0947,0.281 (inactive),0.273 (inactive),0.541
C[C@]12C(=O)N(CCCCCCO)[C@@H]3C(=O)N(c4ccc(Cl)cc4)CC=CC31O[C@@H]1/C=C\CCCOC(=O)C12 (stereo not given in full),1.64 (inactive),-0.25,2.61 (inactive),-1.32 (inactive),-0.397 (inactive),-1.66 (inactive),0.654,1.12 (inactive),0.428 (inactive),2.22
COc1ccc(CCNC(=O)[C@@]2(Sc3ccc(C)cc3)CC(=O)N(Cc3cc(C(F)(F)F)cc(C(F)(F)F)c3)[C@@H]2c2ccc(CO)cc2I)cc1,0.0818 (inactive),0.0509,10.5 (active),1.25 (inactive),-0.459 (inactive),0.132 (inactive),0.179,1.15 (inactive),-1.07 (inactive),0.562
CC=CC(O)C1C=CC2C(=O)N(c3ccccc3)C(=O)C2N1Nc1ccc([N+](=O)[O-])cc1 (stereo not given),-1 (inactive),0.0378,8.61 (active),1.61 (inactive),0.457 (inactive),0.876 (inactive),-0.701,-0.095 (inactive),-1.91 (inactive),-0.909
CCOC(=O)C[C@H]1[C@H](OC(=O)c2ccc(-c3ccccc3)cc2)[C@@H](NC(=O)C2CCCCC2)c2cc(OCCCO)ccc2N1C(=O)c1ccccc1,-0.915 (inactive),-0.263,0.479 (inactive),0.705 (inactive),-0.138 (inactive),0.505 (inactive),1.09,0.169 (inactive),-0.849 (inactive),1.49
O=C1NC(=O)C2C1C=CC(C(O)c1ccc(Br)cc1)N2Nc1ccccn1 (stereo not given),-0.325 (inactive),0.5,-0.0691 (inactive),-1.06 (inactive),0.215 (inactive),-1.94 (inactive),0.599,-1.54 (inactive),-2.6 (inactive),-1.93
CC(C)N1CC=CC23O[C@@H]4C=CCOC(=O)[C@@H]4[C@H]2C(=O)N(C(C)CO)[C@@H]3C1=O (stereo not given in full),-0.32 (inactive),0.233,0.287 (inactive),0.0397 (inactive),0.112 (inactive),0.111 (inactive),0.74,0.67 (inactive),0.266 (inactive),0.393
COc1ccc(C(O)C2C=CC3C(=O)N(Cc4ccccc4)C(=O)C3N2n2cnnc2)c2ccccc12 (stereo not given),-0.855 (inactive),0.425,0.782 (inactive),-0.11 (inactive),1.57 (inactive),-1.58 (inactive),2.01,-2.98 (inactive),-0.674 (inactive),-3.65
CCOC(=O)C1=C[C@@H](c2ccccc2)N(S(=O)(=O)c2ccc(C)cc2)[C@H]1c1cccc(Cl)c1,-1.29 (inactive),0.409,1.57 (inactive),1.24 (inactive),-0.276 (inactive),0.805 (inactive),-0.645,0.14 (inactive),-0.143 (inactive),0.0576
